Measurements: PubChem BioAssay
For some of these results: Results with a measured potency or affinity are listed apart. Activity calls are given as the source filed them. Unless noted, the rule behind the calls is not given here.

Columns and labels:
[1] = target: Calcium-dependent protein kinase 1 (Plasmodium falciparum (isolate 3D7)) (UniProt P62344); test: PfCDPK1 kinase inhibitors, biochemical, TCAMS library (AID 1159585; cut-off not given, nearly all actives have IC50 up to about 0.98 µM;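 note: inhibitors leave more ATP so luminescence rises with inhibition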); conditions: recombinant PfCDPK1, Kinase-Glo ATP depletion luminescence
[2] = target: Plasmodium falciparum protein kinase 6 (PK6, PF3D7_1337100) (UniProt Q8IDW1); test: PfPK6 kinase inhibitors, biochemical, TCAMS library (AID 1159586); conditions: recombinant PfPK6, Kinase-Glo ATP depletion luminescence
[3] = target: Protein kinase 7 (PK7), Plasmodium falciparum 3D7 (PF3D7_0213400) (UniProt Q7YTF7); test: inhibition of Plasmodium PK7 catalytic activity – biochemical, TCAMS antimalarial set, Kinase-Glo luminescence (AID 1159587); conditions: recombinant PfPK7, Kinase-Glo ATP depletion luminescence
[4] = target: Calcium-dependent protein kinase 4 (Plasmodium falciparum (isolate 3D7)) (UniProt Q8IBS5); test: PfCDPK4 kinase inhibitors, biochemical, TCAMS library (AID 1159588; cut-off not given, nearly all actives have IC50 up to about 0.91 µM); conditions: recombinant PfCDPK4, Kinase-Glo ATP depletion luminescence

Measured: outcome

Sequence of Calcium-dependent protein kinase 1 (Plasmodium falciparum (isolate 3D7)) (P62344 whole entry, looked up): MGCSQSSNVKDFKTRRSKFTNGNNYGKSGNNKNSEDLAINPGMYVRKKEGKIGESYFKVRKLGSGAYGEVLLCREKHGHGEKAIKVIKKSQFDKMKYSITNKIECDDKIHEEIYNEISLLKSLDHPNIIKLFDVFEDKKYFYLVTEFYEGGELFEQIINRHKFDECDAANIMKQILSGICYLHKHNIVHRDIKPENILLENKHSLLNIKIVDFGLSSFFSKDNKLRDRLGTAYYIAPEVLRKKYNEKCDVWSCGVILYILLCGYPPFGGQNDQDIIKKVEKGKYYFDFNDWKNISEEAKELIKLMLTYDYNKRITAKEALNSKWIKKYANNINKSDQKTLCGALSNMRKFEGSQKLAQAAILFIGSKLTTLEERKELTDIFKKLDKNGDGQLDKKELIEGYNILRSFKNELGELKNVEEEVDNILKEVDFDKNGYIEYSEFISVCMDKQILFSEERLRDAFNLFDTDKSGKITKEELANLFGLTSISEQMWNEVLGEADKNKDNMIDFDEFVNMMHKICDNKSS
Sequence of Calcium-dependent protein kinase 4 (Plasmodium falciparum (isolate 3D7)) (Q8IBS5 whole entry, looked up): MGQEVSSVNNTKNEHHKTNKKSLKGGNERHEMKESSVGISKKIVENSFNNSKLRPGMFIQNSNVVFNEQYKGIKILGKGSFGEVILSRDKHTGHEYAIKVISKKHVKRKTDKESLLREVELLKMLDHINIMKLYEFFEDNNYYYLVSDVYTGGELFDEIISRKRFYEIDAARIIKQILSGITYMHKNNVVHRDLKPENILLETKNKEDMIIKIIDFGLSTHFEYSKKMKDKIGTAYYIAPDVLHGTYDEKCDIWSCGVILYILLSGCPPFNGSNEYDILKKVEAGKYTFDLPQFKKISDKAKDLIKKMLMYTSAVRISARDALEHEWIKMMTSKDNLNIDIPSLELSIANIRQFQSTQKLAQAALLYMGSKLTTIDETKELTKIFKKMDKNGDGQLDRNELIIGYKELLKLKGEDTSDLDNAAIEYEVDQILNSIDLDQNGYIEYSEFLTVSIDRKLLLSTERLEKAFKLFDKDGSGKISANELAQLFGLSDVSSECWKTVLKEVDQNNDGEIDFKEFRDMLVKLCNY
Sequence of Plasmodium falciparum protein kinase 6 (PK6, PF3D7_1337100) (Q8IDW1 1-305): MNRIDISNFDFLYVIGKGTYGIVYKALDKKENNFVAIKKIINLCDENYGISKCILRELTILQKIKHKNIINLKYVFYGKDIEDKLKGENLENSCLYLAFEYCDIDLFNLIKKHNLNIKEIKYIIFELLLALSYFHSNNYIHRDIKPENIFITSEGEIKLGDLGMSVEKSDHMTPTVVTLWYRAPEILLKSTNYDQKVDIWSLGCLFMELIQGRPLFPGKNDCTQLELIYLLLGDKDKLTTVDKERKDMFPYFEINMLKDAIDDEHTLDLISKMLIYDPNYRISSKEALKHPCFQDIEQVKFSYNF
Sequence of Protein kinase 7 (PK7), Plasmodium falciparum 3D7 (PF3D7_0213400) (Q7YTF7 1-343): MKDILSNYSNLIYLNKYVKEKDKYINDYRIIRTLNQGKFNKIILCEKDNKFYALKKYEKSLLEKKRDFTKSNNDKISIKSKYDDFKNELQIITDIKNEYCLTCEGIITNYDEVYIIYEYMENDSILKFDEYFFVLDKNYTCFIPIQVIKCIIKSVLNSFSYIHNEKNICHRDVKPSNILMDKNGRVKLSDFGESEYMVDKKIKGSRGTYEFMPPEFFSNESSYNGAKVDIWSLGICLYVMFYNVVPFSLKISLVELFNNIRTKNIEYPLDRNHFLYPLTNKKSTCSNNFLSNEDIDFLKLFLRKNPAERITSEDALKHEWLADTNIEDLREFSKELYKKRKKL

C=CC[C@@H](C[C@H](O)[C@H](Cc1ccccc1)NC(=O)c1ccc(-n2cccn2)cc1)C(=O)NC1CCCCC1
inactive: all assays above
